Results filed as inconclusive are left out. Entries that show only a call come without a potency. Active and inactive are the calls of the source. Unless noted, calls come from the whole dose curve; as a rule, active = well fitted curve in the direction sought with a large enough effect; inconclusive = small, poorly fitted or top-dose-only effect, or another doubt; inactive = no such curve, though single readings can be large; an effect the other way counts as inactive or inconclusive.
Tests used:
[1] = target: Aldehyde dehydrogenase, mitochondrial (Homo sapiens) (UniProt P05091); experiment: qHTS for Inhibitors of the Aldehyde Dehydrogenase Family (ALDH2) Confirmatory screens (AID 2061303; active = well fitted inhibition curve with a large enough effect; title and protocol of this record describe different tests; note: nearly all actives have a fitted effect of over 45% in size; note: potency is the fitted concentration of half-maximal effect)
[2] = qHTS for Inhibitors of the Aldehyde Dehydrogenase Family (ALDH1A2, ALDH1A3, ALDH2, ALDH3A1) (AID 2061307); note: nearly all actives have a fitted effect of over 50% in size; for potency: test system not described further here; potency is the fitted concentration of half-maximal effect
[3] = target: Aldehyde dehydrogenase, mitochondrial (Homo sapiens) (UniProt P05091); experiment: qHTS for Inhibitors of the Aldehyde Dehydrogenase Family (ALDH2) Primary screen (AID 2061308); note: nearly all actives have a fitted effect of over 55% in size; note: potency is the fitted concentration of half-maximal effect
[4] = target: Retinal dehydrogenase 2 (Homo sapiens) (UniProt O94788); experiment: qHTS for Inhibitors of the Aldehyde Dehydrogenase Family (ALDH1A2) Confirmation screens (AID 2061314); note: nearly all actives have a fitted effect of over 65% in size; note: potency is the fitted concentration of half-maximal effect
[5] = target: Retinaldehyde dehydrogenase 3 (Homo sapiens) (UniProt P47895); experiment: qHTS for Inhibitors of the Aldehyde Dehydrogenase Family (ALDH1A3) Primary screen (AID 2061315)
[6] = target: Aldehyde dehydrogenase 1A1 (Homo sapiens) (UniProt P00352); experiment: qHTS for Inhibitors of the Aldehyde Dehydrogenase Family (ALDH1A1) Confirmatory screens (AID 2061316); note: nearly all actives have a fitted effect of over 65% in size; note: potency is the fitted concentration of half-maximal effect

O=C(Nc1ccc(Cl)c(Cl)c1)Nc1ccc(-c2ccncc2)s1
Potency [1]: inactive
Potency [2]: inactive
Potency [3]: inactive
Potency [4]: inactive
Potency [5]: inactive
Potency [6]: 8.96 µM (active)

O=c1c2ccccc2nc2sc(Nc3cccc(N4CCNCC4)c3)nn12
Potency [1]: inactive
Potency [2]: inactive
Potency [3]: inactive
Potency [4]: 10.1 µM (active)
Potency [5]: inactive
Potency [6]: 12.7 µM (active)

Cc1c(Cl)cccc1NS(=O)(=O)c1cc2c(cc1Cl)CCC(=O)N2
Potency [1]: inactive
Potency [2]: inactive
Potency [3]: inactive
Potency [4]: 12.7 µM (active)
Potency [5]: inactive
Potency [6]: inactive

COc1ccc(C(=O)N(Cc2ccccc2)Cc2ccc(OC)c(COc3ccc(NC(C)=O)cc3)c2)c(O)c1
Potency [1]: inactive
Potency [2]: inactive
Potency [3]: inactive
Potency [5]: inactive

COc1ccc(C2Nc3ccccc3C(=O)N2Cc2ccc(C(C)(C)C)cc2)cc1COc1ccc(NC(C)=O)cc1 (stereo not drawn)
Potency [1]: 1.58 µM (active)
Potency [2]: 3.57 µM (active)
Potency [3]: inactive
Potency [5]: inactive

FC(F)(F)c1ccc(-c2nc(-c3nnc4n3CCCCC4)c(C(F)(F)F)o2)cc1
Potency [1]: inactive
Potency [2]: inactive
Potency [3]: inactive
Potency [5]: inactive

C[C@H](N)C(=O)Nc1cccc(-c2nn3c(=O)cc(N4CCNCC4)nc3s2)c1
Potency [1]: inactive
Potency [2]: inactive
Potency [3]: inactive
Potency [5]: inactive

CN1CCN(c2cccc(Nc3nn4c(=O)c5ccc(F)cc5nc4s3)c2)CC1
Potency [1]: inactive
Potency [2]: inactive
Potency [3]: inactive
Potency [5]: inactive

Cn1nnnc1Sc1ncnc2scc(-c3cccc(Br)c3)c12
Potency [1]: inactive
Potency [2]: inactive
Potency [3]: inactive
Potency [5]: inactive
Potency [6]: inactive

CC(C)(C)OC(=O)N1CCN(c2ccc(NCc3coc(-c4ccc(C#N)cc4)c3)cc2)CC1
Potency [1]: 0.798 µM (active)
Potency [2]: inactive
Potency [3]: 2 µM (active)
Potency [5]: inactive
Potency [6]: 3.57 µM (active)
